BoNT F protease: blocks Botulinum neurotoxin F light chain protease. Multiplex microsphere protease cleavage assay, flow cytometry. inhibition, % at 10 µM. 0.22% of 360,000 active; in the data active means inhibition above about 35%, passing the limit was not always enough; inconclusive means no clear call, values can overlap the other calls; further: plate controls were buffer without enzyme for full effect and enzyme alone for no effect
Anthrax LF prot: blocks Bacillus anthracis lethal factor protease. multiplex microsphere protease cleavage assay, LF. inhibition, % at 10 µM. 0.12% of 360,000 active; further: plate controls were buffer without enzyme for full effect and enzyme alone for no effect
DUSP3 inh: blocks human VHR1 dual specificity phosphatase. P51452. recombinant VHR phosphatase, pNPP absorbance. inhibition, % at 13.3 µM. 0.52% of 290,000 active; in the data active means inhibition above about 50%
Target sequence (P51452 whole entry, looked up): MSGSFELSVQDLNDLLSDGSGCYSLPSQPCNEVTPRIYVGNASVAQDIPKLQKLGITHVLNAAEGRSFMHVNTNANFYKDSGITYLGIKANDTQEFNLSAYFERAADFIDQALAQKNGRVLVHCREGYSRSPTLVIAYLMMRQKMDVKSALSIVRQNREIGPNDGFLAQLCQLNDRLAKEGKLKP
MazF activator: increases E. coli MazEF RNase cleavage of RNA; 0.32% of 350,000 active; FAM/BHQ RNA-DNA oligo cleavage fluorescence, 5 h; activation, % at 20 µM; P0AE70; in the data active means activation above about 50%
Target sequence (P0AE70 whole entry, looked up): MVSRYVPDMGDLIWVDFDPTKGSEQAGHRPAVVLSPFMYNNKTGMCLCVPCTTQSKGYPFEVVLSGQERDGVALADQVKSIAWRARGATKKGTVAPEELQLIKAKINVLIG
BoNT A protease: blocks Botulinum neurotoxin A light chain protease. multiplex microsphere protease substrate cleavage, flow cytometry. inhibition, % at 10 µM. 0.17% of 360,000 active; further: plate controls were buffer without enzyme for full effect and enzyme alone for no effect
Autofluor counter: compound fluorescence in toxin protease inhibitor counterscreen; AID 624483; compound autofluorescence counterscreen, microsphere flow cytometry; hits give high values; fluorescence intensity (concentration not given with the values); 3.1% of 360,000 active; in the data active means fluorescence intensity above about 16000; inconclusive means no clear call, values can overlap the other calls
* = called active by the depositor; ? = inconclusive; / = not tested or not shown. A selection: hits, their analogues and other compounds. The true share with any hit is near 4%. Unless noted, no stated cut-off is given here; in the data, active means inhibition above about 30%; inconclusive means no clear call, values can overlap the other calls; inactive means below that.

SMILES	BoNT F protease	Anthrax LF prot	DUSP3 inh	MazF activator	BoNT A protease	Autofluor counter
C[C@H](NS(=O)(=O)c1ccccc1F)C(=O)OCC(=O)Nc1ccc2c(c1)OCCO2	-6.7	-0.3	/	4.8	-0.2	4325
Cc1cccc(Oc2coc3cc(OC(=O)c4cc5ccccc5oc4=O)ccc3c2=O)c1	-1.2	-0.9	27.0	-24.4	?	20697*
CCSc1nnc(NC(=O)CSc2nnc(Cc3cccn3C)n2CCc2ccccc2)s1	2.4	-4.1	20.7	-1.5	?	20173*
COC(=O)c1cc(NC(=O)C2CC2)cc(C(=O)OC)c1	-0.4	3.6	-3.8	9.9	0.7	9299
CC(C)(C)C1=C(C#N)C(c2cccnc2)C(C#N)=C(N)O1 (stereo not drawn)	-5.7	0.8	8.5	2.3	-0.4	2318
CCOC(=O)c1nnn(-c2nonc2N)c1-c1cccc2ccccc12	?	-1.6	-6.0	4.7	1.5	3958
Cc1cc(C)cc(NC(=O)N2CCC(c3nc4ccccc4o3)CC2)c1	-2.7	-1.2	8.3	-2.0	-1.7	20562*
Cc1ccc(OCCn2c(C3CC(=O)N(Cc4ccccc4)C3)nc3ccccc32)cc1 (stereo not drawn)	-9.7	-5.2	23.6	-7.5	0.2	4297
CC(C)CC(=O)Nc1ccc(F)c(Cl)c1	?	?	-10.8	0.5	?	?
CCc1ccc2[nH]c(=O)c(CN(Cc3ccco3)S(=O)(=O)c3ccc4c(c3)OCCO4)cc2c1	0.3	-1.7	-9.8	-12.5	-0.7	11443
O=C(Oc1cccc2cccnc12)c1cccs1	3.3	-5.5	-1.0	8.7	-0.5	2404
COc1cccc(N2CC(C(=O)OC(C)C(=O)c3ccccc3)CC2=O)c1 (stereo not drawn)	-1.0	-0.7	-0.8	-10.7	?	22234*
Cc1cc(NC(=O)CSc2nc3ccsc3c(=O)n2Cc2ccccn2)n[nH]1	0.8	-3.7	44.7	1.9	-0.1	16535*
CC1CCCCN1C(=O)CSc1nc2ccsc2c(=O)n1Cc1ccccn1 (stereo not drawn)	-1.8	0.8	28.7	-1.3	-0.6	19850*
N#C/C(C(=O)c1ccccc1)=C1/CCCN1	-0.6	-3.2	8.1	6.6	-1.7	23223*
O=C(Nc1c(C(=O)N2CCOCC2)cnn1-c1ccccc1)c1ccccc1	5.2	-1.7	-4.4	2.7	-1.4	11466
Cc1ccc2cc(CN(CCCN3CCOCC3)C(=O)NC3CCCCC3)c(=O)[nH]c2c1C	-2.5	-8.3	/	5.2	-0.1	6409
Cc1ccc(S(=O)(=O)c2c(N)n(/N=C/c3ccco3)c3nc4ccccc4nc23)cc1C	0.2	-5.0	-22.4	15.0	0.7	2315
COC(=O)Cc1c(O)ccn(Cc2ccccc2OC)c1=O	?	2.6	6.2	0.6	-0.1	4157
Cn1c(Cc2cccs2)nnc1SCc1nc2ccccc2[nH]1	-5.2	-7.2	53.4*	5.1	0.6	2422
CCOc1ccc(OCCSc2nc(C)cc(=O)[nH]2)cc1	-1.6	-0.2	13.6	1.8	-0.3	2771
Cc1sc(NC(=S)NC(=O)c2ccc(C(C)(C)C)cc2)c(C#N)c1C	-2.8	-1.3	-3.8	19.4	-2.1	21363*
CCCC(=O)Oc1ccc(C2NC(=O)c3ccccc3O2)cc1OC (stereo not drawn)	-31.0	-13.7	59.7*	4.3	-4.1	4902
CCCn1c(CN(C)Cc2ccccc2)nc2c1c(=O)n(C)c(=O)n2C	-21.4	-1.2	26.3	-0.8	-0.7	4573
Nc1ccc2nc(CCCCc3nc4ccccc4[nH]3)[nH]c2c1	-29.5	-15.6	51.5*	-0.6	-9.1	4149
SMILES	BoNT F protease	Anthrax LF prot	DUSP3 inh	MazF activator	BoNT A protease	Autofluor counter
CC(=O)Nc1ccc2c(c1)nc1n2CCSC1	1.1	-1.1	3.7	-9.4	4.7	18041*
COc1ccc(NS(=O)(=O)c2ccc(N3C(=O)CCC3=O)cc2)cc1	-4.2	-2.1	2.0	-10.3	-3.9	24859*
Cc1cc(C(=O)OCC(=O)NC2CCS(=O)(=O)C2)c2ccccc2n1 (stereo not drawn)	2.1	-1.7	6.9	10.7	0.5	3892
COc1ccccc1-c1nnc2sc(COc3ccccc3)nn12	10.6	-12.1	41.4	3.9	7.5	20024*
Cc1ccc(NC(=S)N2CCC(N(C)CC3CCCO3)CC2)c(C)c1 (stereo not drawn)	12.5	2.3	28.6	-4.7	9.7	19642*
O=C(c1ccc(-c2ccc([N+](=O)[O-])cc2)o1)N1CCCCC1	-5.1	0.1	18.0	0.6	1.8	2824
COc1ccc(C(=O)NNC(=O)CSc2nnc(COc3ccc4ccccc4c3)n2C)cc1	2.1	-1.4	20.0	-13.2	2.2	15630
COc1ccc(C(CNC(=O)c2ccc(-c3nc4ccccc4s3)o2)N2CCCC2)cc1 (stereo not drawn)	-4.5	5.8	/	2.0	-11.3	20254*
CCN(CC)S(=O)(=O)c1cccc(C(=O)Nc2cc(C)nn2-c2ccccc2)c1	4.9	2.1	12.6	-2.5	0.8	9544
COC(=O)c1[nH]c2ccccc2c1NS(=O)(=O)c1ccc(F)c(C)c1	-1.6	-3.0	13.8	1.4	-0.4	16616*
Cn1c(C(O)c2ccccc2F)nc(Cl)c1Cl (stereo not drawn)	-0.2	-2.3	8.6	-0.5	0.0	22133*
COc1ccc(Nc2nc(-c3c(C)nc4ncccn34)cs2)cc1	-6.4	-2.4	26.1	2.2	-1.4	2506
CCCc1[nH]n(-c2nc3ccccc3s2)c(=O)c1C=NCC1CCCO1 (stereo not drawn)	5.7	-5.8	15.3	1.8	4.8	19952*
O=C(NCc1ccccc1)c1noc2c1CCCCC2	-1.7	-1.9	12.0	4.4	-0.6	16329*
Cc1ccc2c(c1)-c1ncc(C(=O)c3cc(Br)ccc3O)cc1CO2	/	/	56.3*	/	/	/
CCOC(=O)c1oc2ccc(S(=O)(=O)N3CCOCC3)cc2c1C	-0.7	-1.4	10.3	-7.5	?	16344*
CCOc1ccc2nc(NC(=O)C3(C)CC3(Br)Br)sc2c1 (stereo not drawn)	?	36.1*	/	4.7	-1.7	3937
Cc1ccc(S(=O)(=O)N2c3ccccc3CC2C)cc1 (stereo not drawn)	-1.7	-8.2	19.1	-4.8	-1.2	3971
O=C(Nc1cccc(F)c1)c1cccc(S(=O)(=O)N2CCOCC2)c1	-2.9	-6.1	17.6	-4.5	-2.0	24090*
Cc1ccccc1NC(=O)CSCCO	3.2	-0.1	-12.1	9.2	2.4	22229*
CC1=C(C(=O)Nc2ccccc2C)C(c2cccs2)NC(=S)N1 (stereo not drawn)	-0.6	-3.2	-4.7	1.6	-0.1	2068
c1ccc(-c2ccc(-c3ccccc3)[nH]2)cc1	-5.8	-9.6	/	9.0	-0.6	3910
CCc1ccc(OCC(=O)NNC(=O)CSc2nnc(-c3ccc(C)cc3)n2C)cc1	0.1	-0.2	12.1	-1.4	0.6	2501
Cc1oc(-c2ccc(Cl)cc2)nc1CN1CCCC(C(=O)N2CCN(C(=O)c3ccco3)CC2)C1 (stereo not drawn)	2.1	0.9	52.3*	5.3	0.0	6393
COc1ccc(CCNC2=C(Cl)C(=O)N(CCc3ccccc3)C2=O)cc1OC	-4.3	-2.0	-2.0	-3.1	-1.3	3887
COc1ccc(CCNC(=O)c2ccc3c(c2)OCCO3)cc1	-1.8	-5.4	20.4	-8.0	0.1	3469
